D1 potentiator = human D1 dopamine receptor positive modulation. P21728. HEK293 TREx D1 cells, calcium flux, dopamine EC20 potentiation. potentiation, % at 10 µM. 360,000 compounds, 0.036% hits; in the data active = potentiation above about 30%; note: 0% is about no effect
Target sequence (P21728 whole entry, looked up): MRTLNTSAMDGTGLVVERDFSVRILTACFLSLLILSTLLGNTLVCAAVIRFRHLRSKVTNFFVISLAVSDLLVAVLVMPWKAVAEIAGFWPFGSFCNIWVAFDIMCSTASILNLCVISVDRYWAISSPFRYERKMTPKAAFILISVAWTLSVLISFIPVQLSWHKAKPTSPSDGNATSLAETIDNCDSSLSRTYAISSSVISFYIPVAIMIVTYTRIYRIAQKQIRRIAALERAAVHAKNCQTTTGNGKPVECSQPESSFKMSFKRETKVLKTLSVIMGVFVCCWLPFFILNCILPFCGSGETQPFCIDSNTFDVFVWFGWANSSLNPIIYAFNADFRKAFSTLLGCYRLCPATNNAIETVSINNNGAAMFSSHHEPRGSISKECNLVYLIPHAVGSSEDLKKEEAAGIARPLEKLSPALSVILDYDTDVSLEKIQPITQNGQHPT
D1 agonist = human D1 receptor agonism. activation, % at 2 µM. 360,000 compounds, 1% hits. HEK293 T-REx D1 cells, calcium flux, agonist mode. AID 504660. P21728; note: 0% is about no effect
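Inducible HEK293 T-REx D1 cells, force-coupled to calcium signalling, were plated at 4000 cells/well with tetracycline and held overnight at 30 C. After no-wash calcium dye loading, compound-evoked calcium rise over 180 s flagged agonists.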
D1 antag = human D1 dopamine receptor antagonism; activity change, negative = inhibition, % at 10 µM; HEK293 TREx D1 cells, calcium flux, dopamine EC80; stronger effect = lower value; P21728; 360,000 compounds, 3.2% hits; in the data active = activity change below about -30%; note: % is set by controls: 0 for no effect and ±100 for the full control effect
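Antagonism measured as reduced calcium response to an EC80 dopamine addition following 180 s compound pre-read; cells were inducible HEK293 Trex D1 plated overnight at 30 C, read kinetically at 1 cycle/sec.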
TRHR ag = TRH receptor (human) agonism; TRHR cells, calcium flux fluo-8, FDSS agonist mode; 360,000 compounds, 0.18% hits; AID 493084; P34981; activation, % at 2 µM; note: 0% is about no effect
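TRHR-expressing cells loaded with fluo-8 calcium dye; 23 nL library compound pin-transferred, kinetic FDSS fluorescence (Ex 480/Em 530) recorded about 180 s for agonist-induced calcium release, before a 10 nM TRH EC20 addition for potentiator mode.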
TRHR enhancer = allosteric enhancers of human TRH receptor. P34981. TRHR cells, fluo-8 calcium fluorescence, EC20 TRH enhancement. enhancement, % at 2 µM. 360,000 compounds, 0.66% hits. AID 493056; in the data active = enhancement above about 30%; note: 0% is about no effect
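Enhancer read-out: after compound pinning and an initial kinetic agonist-mode read, an EC20 of TRH (10 nM final) was injected and fluo-8 calcium signal (Ex 480/Em 530) followed at 1 s/cycle for 100 cycles in TRHR-expressing cells.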
An asterisk follows results filed as active. Most compounds without a hit are left out; they make up all but 4.7% or so of the library. Cut-off read from the data, not from the text of the source, unless noted: active = activation above about 30%; inactive = the rest.

What do the screens show for `COc1ccc2nc(S(=O)Cc3ncc(C)c(OC)c3C)[nH]c2c1` (stereo not given)?
D1 potentiator: -2; D1 agonist: 2; D1 antag: -13; TRHR ag: -1; TRHR enhancer: 32*

How did O=C(CCC(=O)N1CC2CCCN2c2ccccc21)NCc1ccccc1 (stereo not given) do in these assays?
D1 potentiator: -4; D1 agonist: 1; D1 antag: 9; TRHR ag: 0; TRHR enhancer: 8

Results for COc1ccc(-c2noc(-c3ccc(NCc4ccco4)c([N+](=O)[O-])c3)n2)cc1OC ?
D1 potentiator: 1; D1 agonist: -1; D1 antag: -41*; TRHR ag: 1; TRHR enhancer: -3

How did COC(=O)c1cccc(C23CC4(C2)[C@H](CN(Cc2cccnc2)[C@@H]4c2ccccc2)C3c2ccc(Cl)nc2)c1 (stereo not given in full) do in these assays?
D1 potentiator: 3; D1 agonist: 4; D1 antag: 36; TRHR ag: 0; TRHR enhancer: 2

How did O=C(N/N=C/c1c(O)ccc2ccccc12)c1cccnc1 do in these assays?
D1 potentiator: 5; D1 agonist: 42*; D1 antag: 6; TRHR ag: 36*; TRHR enhancer: 8

How did CSc1ccccc1OC1CCN(Cc2ccccc2)CC1 do in these assays?
D1 potentiator: -8; D1 agonist: 15; D1 antag: -88*; TRHR ag: 0; TRHR enhancer: 13

Results for CCc1ccc(NS(=O)(=O)c2ccc(OC)c3ncccc23)cc1 ?
D1 potentiator: 0; D1 agonist: 12; D1 antag: -31*; TRHR ag: 0; TRHR enhancer: 2

Results for CC(=O)NN=C1CCC(c2ccccc2)CC1 (stereo not given) ?
D1 potentiator: -9; D1 agonist: 1; D1 antag: -3; TRHR ag: 0; TRHR enhancer: -2

Results for CC1CCN(CC(O)CN2c3ccccc3Sc3ccccc32)CC1 (stereo not given) ?
D1 potentiator: -9; D1 agonist: 33*; D1 antag: -89*; TRHR ag: 1; TRHR enhancer: 15

Results for COC(=O)c1ccc(NC(=O)Nc2ccc([N+](=O)[O-])cc2)cc1 ?
D1 potentiator: -7; D1 agonist: 36*; D1 antag: -43*; TRHR ag: 2; TRHR enhancer: -1

What do the screens show for `O=C1c2ccccc2C(=O)N1CC(O)COc1ccc(Cl)cc1` (stereo not given)?
D1 potentiator: -10; D1 agonist: 0; D1 antag: -31*; TRHR ag: -1; TRHR enhancer: 10

How did COC(=O)c1sccc1NC(=O)C1CC1 do in these assays?
D1 potentiator: -2; D1 agonist: 0; D1 antag: -76*; TRHR ag: 0; TRHR enhancer: 13

Results for O=C1c2cccc3c(O)ccc(c23)C(=O)N1c1ccc(Cl)cc1 ?
D1 potentiator: 19; D1 agonist: 470*; D1 antag: 8; TRHR ag: 0; TRHR enhancer: 12

How did OCCN1CCN(C2Cc3cc(Cl)ccc3Sc3ccc(Cl)cc32)CC1 (stereo not given) (tested in a mixture with another compound) do in these assays?
D1 potentiator: -28; D1 agonist: 12; D1 antag: -86*; TRHR ag: 0; TRHR enhancer: 1

Results for Cc1ccnc(SCC(=O)N2CCc3ccccc3C2)n1 ?
D1 potentiator: 5; D1 agonist: 1; D1 antag: -4; TRHR ag: 0; TRHR enhancer: -3

Results for Oc1sc(C=Nc2ccc(F)cc2)c2ccccc12 ?
D1 potentiator: -7; D1 agonist: 132*; D1 antag: -25; TRHR ag: -1; TRHR enhancer: -2

Results for CCC1C/C(=C\c2cc(OC)c(OC)cc2OC)C(=O)/C(=C/c2cc(OC)c(OC)cc2OC)C1 (stereo not given) ?
D1 potentiator: -11; D1 agonist: 22; D1 antag: 2; TRHR ag: 4; TRHR enhancer: 5

Results for CN1C(=O)C2(c3ccccc31)c1c(oc3ccccc3c1=O)C(=O)N2CCCO (stereo not given) ?
D1 potentiator: -6; D1 agonist: 3; D1 antag: -31*; TRHR ag: 0; TRHR enhancer: 0

How did COc1ccc(NC(=O)Cn2nnc(C(=O)NCCc3ccccc3)c2N)cc1 do in these assays?
D1 potentiator: -8; D1 agonist: 2; D1 antag: -24; TRHR ag: 0; TRHR enhancer: 6

Results for Cc1nc2ccccc2n1CCOc1ccc(F)cc1 ?
D1 potentiator: -16; D1 agonist: 7; D1 antag: -30; TRHR ag: 0; TRHR enhancer: 9

What do the screens show for `COc1ccc(CNCCSc2nnnn2-c2ccccc2)cc1`?
D1 potentiator: 3; D1 agonist: 14; D1 antag: -1; TRHR ag: 0; TRHR enhancer: 5

How did O=C(CCCn1c(=O)[nH]c2cc(Cl)ccc2c1=O)NCCCN1CCN(c2ccc(F)cc2)CC1 do in these assays?
D1 potentiator: -12; D1 agonist: -1; D1 antag: -66*; TRHR ag: 0; TRHR enhancer: 16

How did O=C(NN1C(=O)/C(=C/c2ccc(O)cc2)SC1=S)c1ccccc1O do in these assays?
D1 potentiator: -2; D1 agonist: 67*; D1 antag: -27; TRHR ag: -2; TRHR enhancer: 8

How did Cc1ccc(Cl)cc1NC(=O)Cn1nc2c(cc1=O)CC(C)CC2 (stereo not given) do in these assays?
D1 potentiator: -4; D1 agonist: 0; D1 antag: 10; TRHR ag: 0; TRHR enhancer: -1

How did O=c1[nH]c(/C=C/c2ccc(Br)cc2)nc2ccccc12 do in these assays?
D1 potentiator: -5; D1 agonist: 5; D1 antag: -5; TRHR ag: 1; TRHR enhancer: -1

What do the screens show for `Cc1ccc(-n2nc3c(c2NC(=O)c2ccc4c(c2)OCO4)CS(=O)(=O)C3)cc1`?
D1 potentiator: -5; D1 agonist: 1; D1 antag: -7; TRHR ag: 0; TRHR enhancer: 3

Results for Cc1cc2ncn(S(=O)(=O)N3CCCCC3)c2cc1C ?
D1 potentiator: -3; D1 agonist: -1; D1 antag: -33*; TRHR ag: 0; TRHR enhancer: -5

What do the screens show for `COC(=O)C1=NN(C(=O)c2ccccc2)C(C)(O)C1` (stereo not given)?
D1 potentiator: 1; D1 agonist: 3; D1 antag: 2; TRHR ag: -1; TRHR enhancer: 2

Results for CCCCN(C)C(=O)CSc1nc2ccccc2nc1Cc1ccc(C)cc1 ?
D1 potentiator: 2; D1 agonist: 15; D1 antag: 9; TRHR ag: 0; TRHR enhancer: -3

High-throughput results: PubChem BioAssay, National Center for Advancing Translational Sciences (NCATS)
